We go through 31 compounds from PubChem BioAssay.

For test [1], the system named is transactivating tegument protein VP16 (Human herpesvirus 1). Put plainly: compounds suppressing VP16-driven luciferase signal – cell-based, luminescence, single concentration, counter-screen for SRC2 inhibitor project (AID 652007; in the data active = inhibition above about 36%). The conditions noted are these: cell-based VP16 transactivation luciferase reporter, at 8.9 µM, hits give high values.
In test [2] the target is Nuclear receptor coactivator 2 (Homo sapiens) (UniProt Q15596). Put plainly: inhibition of GAL4-SRC2 driven luciferase expression – cell-based, luminescence, HEK293, triplicate, confirmation (AID 652008).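 Note: 0% = DMSO-treated cells and 100% = Gossypol at 36 µM.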 The conditions noted are these: HEK293 GAL4-SRC2 luciferase reporter, at 8.9 µM, hits give high values.
Chain of Nuclear receptor coactivator 2 (Homo sapiens) (Q15596 whole entry, looked up, the tested form may be a part): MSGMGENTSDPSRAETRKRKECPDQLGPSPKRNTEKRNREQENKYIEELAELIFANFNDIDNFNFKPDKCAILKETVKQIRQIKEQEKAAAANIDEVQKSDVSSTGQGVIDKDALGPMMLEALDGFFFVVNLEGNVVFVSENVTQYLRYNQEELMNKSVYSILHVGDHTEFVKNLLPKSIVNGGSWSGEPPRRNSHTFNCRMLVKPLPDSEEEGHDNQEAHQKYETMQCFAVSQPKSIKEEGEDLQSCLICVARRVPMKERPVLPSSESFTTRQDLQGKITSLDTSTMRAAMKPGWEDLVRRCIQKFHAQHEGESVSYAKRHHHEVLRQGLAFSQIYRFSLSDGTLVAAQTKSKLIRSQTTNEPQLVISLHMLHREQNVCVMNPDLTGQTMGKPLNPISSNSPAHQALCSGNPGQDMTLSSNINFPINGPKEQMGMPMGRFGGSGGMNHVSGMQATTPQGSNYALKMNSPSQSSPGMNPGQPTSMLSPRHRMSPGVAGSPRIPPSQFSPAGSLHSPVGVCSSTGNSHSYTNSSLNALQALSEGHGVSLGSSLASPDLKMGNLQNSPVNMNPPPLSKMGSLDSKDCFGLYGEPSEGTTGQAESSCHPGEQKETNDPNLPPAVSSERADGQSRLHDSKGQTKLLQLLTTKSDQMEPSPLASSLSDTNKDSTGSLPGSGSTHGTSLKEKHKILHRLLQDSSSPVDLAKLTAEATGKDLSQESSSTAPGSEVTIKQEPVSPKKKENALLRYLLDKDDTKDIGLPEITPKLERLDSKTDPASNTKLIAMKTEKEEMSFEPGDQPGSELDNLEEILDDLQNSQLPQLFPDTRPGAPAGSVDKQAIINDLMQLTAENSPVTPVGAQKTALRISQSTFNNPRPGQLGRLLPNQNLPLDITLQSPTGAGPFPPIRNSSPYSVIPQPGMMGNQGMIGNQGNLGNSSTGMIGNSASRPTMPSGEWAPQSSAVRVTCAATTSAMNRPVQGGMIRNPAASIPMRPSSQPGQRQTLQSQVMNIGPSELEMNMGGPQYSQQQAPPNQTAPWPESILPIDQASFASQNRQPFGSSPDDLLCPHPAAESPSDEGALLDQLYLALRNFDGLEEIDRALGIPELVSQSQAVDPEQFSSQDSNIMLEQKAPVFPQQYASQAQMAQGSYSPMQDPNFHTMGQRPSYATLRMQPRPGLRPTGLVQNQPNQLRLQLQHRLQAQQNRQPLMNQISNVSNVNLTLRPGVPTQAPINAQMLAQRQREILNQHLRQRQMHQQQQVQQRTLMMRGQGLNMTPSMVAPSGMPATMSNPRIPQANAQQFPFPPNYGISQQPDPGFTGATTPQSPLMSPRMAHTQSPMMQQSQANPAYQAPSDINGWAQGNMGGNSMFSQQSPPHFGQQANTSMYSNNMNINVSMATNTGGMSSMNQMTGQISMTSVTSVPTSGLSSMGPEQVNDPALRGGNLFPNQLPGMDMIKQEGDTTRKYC

Each structure is given as a SMILES string. Unmarked numbers belong to inactive results. Active and inactive are the calls of the source.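 Rule for the calls, unless noted: active = mean inhibition above 46.5%, the solvent-only control mean plus 3 SD; inactive = the rest.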

For the compound `O=C(NCCc1ccccc1)c1ccc2c(c1)OCO2`, the inhibition in test [1] is -13.4%; in test [2], 16.7%.

Consider `CC(C)=CCc1c(O)ccc2c1OC(c1ccc(O)c(O)c1)CC2=O` (configuration not stated), for which the inhibition was 10.7% in test [1] and 56.9% (active) in test [2].

For the compound `CC1=CC(C)(C)Nc2ccc(OC(=O)CN3C(=O)c4ccccc4C3=O)cc21`, the inhibition in test [1] was -37.1%; in test [2] it was 26.9%.

As to `O=C(c1ccc(S(=O)(=O)Cc2cc(F)ccc2F)c([N+](=O)[O-])c1)N1CCOCC1`, the inhibition in test [1] was 5.57%; in test [2], 13.5%.

With `Cc1ccc(C2CC(c3cccs3)=NN2C(=O)CCl)cc1` (configuration not stated), the inhibition in test [1] was 6.45%; in test [2], 38.9%.

On to `CCCC(=O)Nc1cccc(NC(=O)c2ccccc2Br)c1`, for which the values for the inhibition in test [1] and in test [2] were -0.46% and -17.8%, respectively.

Take `O=C1N(Cc2cccc(Cl)c2)C[C@@H]2C[C@@H](c3cccc4cccnc34)N3CCC[C@@]123`: the figures for the inhibition in test [1] and in test [2] were -2.19% and -23.5%, respectively.

As for `COCCN(C(=O)Cc1ccc(S(=O)(=O)N2CCOCC2)s1)c1c(N)n(CC(C)C)c(=O)[nH]c1=O`, the values for the inhibition in test [1] and in test [2] were 1.4% and -13.1%, respectively.

Consider `CC1CCCC(C)N1C(=O)c1cccc2c1-c1ccccc1/C2=N/O` (configuration not stated), for which the inhibition in test [1] was -10.5%; in test [2] it was 8.15%.

Consider `O=C(O)CCC(=O)Nc1cccc(-c2csc(-c3ccccc3)n2)c1`, for which the figures for the inhibition in test [1] and in test [2] were 47.1% (active) and 34.6%, respectively.

Turning to `COc1ccc(/C=C2\SC(=S)N(CCC(=O)NC3C=CS(=O)(=O)C3)C2=O)cc1` (configuration not stated), the inhibition in test [1] is 3.55%; in test [2], 62.1% (active).

With `CCOC(=O)C(C(=O)OCC)C(Nc1cccc(Br)c1)c1ccccc1` (configuration not stated), the inhibition in test [1] is 8.47%; in test [2], 19.3%.

Take `Cc1ccccc1C(=O)N1CCN(c2ccc(NC(=O)c3ccccc3[N+](=O)[O-])cc2)CC1`: the inhibition in test [1] is -22%; in test [2], 12.1%.

In the case of `Fc1ccc(CNC2CCN(Cc3ccccc3)CC2)cc1`, the figures for the inhibition in test [1] and in test [2] were 7.5% and -3.44%, respectively.

`COc1cc(S(=O)(=O)N(C)Cc2ccc3c(c2)OCCO3)ccc1NC(C)=O`: the inhibition in test [1] was -27.6%; in test [2], -19.6%.

As for `O=C(NCCCN1CCOCC1)c1cc(-c2ccc(Br)cc2)on1`, the inhibition is -7.7% in test [1] and 13.1% in test [2].

Take `O=S(=O)(c1ccc(Cl)cc1)c1snnc1-c1ccccc1`: the inhibition was 31.6% in test [1] and 76.7% (active) in test [2].

For the compound `CCOC(=O)C1CCCN(C(=O)c2ccc3c(c2)N(C)C(=O)/C(=C/c2ccccc2Cl)S3)C1` (configuration not stated), the inhibition is -1.52% in test [1] and 23.8% in test [2].

As for `O=C(COc1ccc2c(c1)CCC2)Nc1ccccn1`, the inhibition in test [1] is 2.76%; in test [2] it was 41%.

As to `Cc1c(CCC(=O)N2CCC(C(=O)O)CC2)c(=O)oc2cc3oc4c(c3cc12)CCCC4`, the figures for the inhibition in test [1] and in test [2] were 33.6% and 61% (active), respectively.

For `CC(=O)c1c(C)[nH]c(C(=O)Nc2ccc(N3CCCCCC3)cc2)c1C`, the figures for the inhibition in test [1] and in test [2] were -41.5% and 19.9%, respectively.

Take `O=C(CCCN1C(=O)/C(=C/c2cccc(Br)c2)SC1=S)NCCCN1CCOCC1`: the inhibition was 32.1% in test [1] and 10.6% in test [2].

Regarding `CCOc1ccc(-c2nc(CSCC(=O)N3CCN(c4cccc(OC)c4)CC3)c(C)o2)cc1`, the inhibition in test [1] is 23.2%; in test [2] it was 49.8% (active).

Take `COc1ccc2c(c1)/C(=C\c1cccc(/C=C3/C(=O)Nc4ccc(OC)cc43)n1)C(=O)N2`: the inhibition in test [1] is 90.5% (active); in test [2] it was 76.2% (active).

For `N#Cc1ccccc1COc1ccc(/C=C/C(=O)O)cc1`, the results for the inhibition in test [1] and in test [2] were 57.9% (active) and 76.8% (active), respectively.

As to `CCOc1ccc(-c2cc(CCCC(=O)NCCc3ccccc3)no2)cc1`, the inhibition in test [1] is 6.55%; in test [2] it was 44.9%.

As for `CCCCn1c(CCC)nc([N+](=O)[O-])c1Sc1ccc(Cl)cn1`, the inhibition in test [1] is 13.2%; in test [2] it was 20.7%.

For `Cc1ccccc1N(Cc1cc(=O)[nH]c2ccccc12)C(=O)CCl`, the inhibition was 44.6% (active) in test [1] and 76.7% (active) in test [2].

For `CN(Cc1cc(Cl)cc(Cl)c1)CC(C(=O)c1ccccc1)c1ccccc1` (configuration not stated), the inhibition was 25% in test [1] and 47.9% (active) in test [2].

Consider `Cc1ccc2cc(CN(Cc3ccco3)S(=O)(=O)c3c(C)ccc4nsnc34)c(=O)[nH]c2c1`, for which the results for the inhibition in test [1] and in test [2] were 26.5% and 14.2%, respectively.

With `COc1cc(Cn2c3ccc(NC(=O)CC(C)c4ccccc4)cc3c(=O)n2C)ccc1F` (configuration not stated), the inhibition in test [1] was -0.16%; in test [2], 2.27%.
